Assay results as given in PubChem BioAssay (NCATS).
Records with an inconclusive call do not appear. Calls of active or inactive are those of the source. Unless noted, calls come from the whole dose curve; as a rule, active = well fitted curve in the direction sought with a large enough effect; inconclusive = small, poorly fitted or top-dose-only effect, or another doubt; inactive = no such curve, though single readings can be large; an effect the other way counts as inactive or inconclusive.

Key:
[1] = NS1 protein of Zika virus - qHTS assay to identify small molecule inhibitors in human HEK 293 cells (AID 1347053); note: series mostly up to about 46 µM; nearly all actives have a fitted effect of over 55% in size
How it was run: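 HEK 293; 20 h pre-culture, 37 C/5% CO2; cpd 1 h pre-infection; ZIKV MR766, MOI = 0.5, 24 h, 37 C; TR-FRET NS1 readout (two anti-NS1 Abs); norm. to no-virus vs infected.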

[2] = qHTS of pediatric cancer cell lines to identify multiple opportunities for drug repurposing: Primary screen for TC32 cells (AID 1347089); note: nearly all actives have a fitted effect of over 60% in size
How it was run: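 TC32 cells, 500-1,000/well in growth medium, compound-treated 48 h at 37 °C; viability from CellTiter-Glo luminescence. Primary screen: MIPE 11-point (0.78 nM–46 µM final), NPC 8-point (0.59 nM–46 µM final); confirmatory at 11-point dilutions.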

[3] = qHTS of pediatric cancer cell lines to identify multiple opportunities for drug repurposing: Primary screen for DAOY cells (AID 1347090); note: series mostly up to about 46 µM; nearly all actives have a fitted effect of over 55% in size
How it was run: (§1)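 Eight- or eleven-point concentration series, 48 h treatment at 37 degrees C in growth media; readout CellTiter-Glo luminescence. Potency and efficacy were taken from the concentration-response curves.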

[4] = qHTS of pediatric cancer cell lines to identify multiple opportunities for drug repurposing: Primary screen for SJ-GBM2 cells (AID 1347091)
How it was run: as §1

[5] = qHTS of pediatric cancer cell lines to identify multiple opportunities for drug repurposing: Primary screen for A673 cells (AID 1347092); note: nearly all actives have a fitted effect of over 45% in size
How it was run: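 A673 cells (500-1,000 cells/well) were treated 48 hours at 37 degrees C with compounds at 11-point (0.78 nM to 46 µM) or 8-point (0.59 nM to 46 µM) dilutions. Viability read by CellTiter-Glo luminescence; concentration-response curves fitted.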

[6] = qHTS of pediatric cancer cell lines to identify multiple opportunities for drug repurposing: Primary screen for SK-N-MC cells (AID 1347093); note: series mostly up to about 46 µM
How it was run: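 Metabolically active cells were quantified by ATP-dependent luminescence (CellTiter-Glo, 15 min at room temperature) following 48 h treatment. Cells had been plated at 500-1,000 per well and settled for 5 h beforehand.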

[7] = qHTS of pediatric cancer cell lines to identify multiple opportunities for drug repurposing: Primary screen for BT-37 cells (AID 1347094); note: series mostly up to about 57 µM
How it was run: (§2)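 Readout: CellTiter-Glo luminescence, 48 h treatment. Controls DMSO (neutral) and bortezomib 2.3 µM final (positive). Potency and efficacy taken from primary-screen concentration-response curves.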

[8] = qHTS of pediatric cancer cell lines to identify multiple opportunities for drug repurposing: Primary screen for NB-EBc1 cells (AID 1347095)
How it was run: as §2

[9] = qHTS of pediatric cancer cell lines to identify multiple opportunities for drug repurposing: Primary screen for U-2 OS cells (AID 1347096); note: nearly all actives have a fitted effect of over 50% in size
How it was run: (§3)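 Cells (500-1,000/well) in growth media were settled 5 h at 37 degrees C, then given compounds for 48 h. Viability was read as CellTiter-Glo luminescence. Primary runs used MIPE at 11 points (0.78 nM-46 µM) and NPC at 8 points (0.59 nM-46 µM); follow-ups used 11 points.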

[10] = qHTS of pediatric cancer cell lines to identify multiple opportunities for drug repurposing: Primary screen for Saos-2 cells (AID 1347097); note: nearly all actives have a fitted effect of over 40% in size
How it was run: as §2

[11] = qHTS of pediatric cancer cell lines to identify multiple opportunities for drug repurposing: Primary screen for SK-N-SH cells (AID 1347098); note: nearly all actives have a fitted effect of over 65% in size
How it was run: (§4)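 Cells (500-1,000/well) rested 5 h, then received compounds for 48 h; metabolically active cells were measured by CellTiter-Glo luminescence. Final concentrations spanned up to 46 µM (MIPE, 11-point) or 0.59 nM-46 µM (NPC, 8-point) in primary screens, 11-point in follow-ups.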

[12] = qHTS of pediatric cancer cell lines to identify multiple opportunities for drug repurposing: Primary screen for NB1643 cells (AID 1347099); note: nearly all actives have a fitted effect of over 50% in size
How it was run: as §2

[13] = qHTS of pediatric cancer cell lines to identify multiple opportunities for drug repurposing: Primary screen for LAN-5 cells (AID 1347100)
How it was run: as §3

[14] = qHTS of pediatric cancer cell lines to identify multiple opportunities for drug repurposing: Primary screen for BT-12 cells (AID 1347101); note: nearly all actives have a fitted effect of over 25% in size
How it was run: as §4

[15] = qHTS of pediatric cancer cell lines to identify multiple opportunities for drug repurposing: Primary screen for Rh18 cells (AID 1347102); note: nearly all actives have a fitted effect of over 65% in size
How it was run: as §3

[16] = biological target: Atrial natriuretic peptide receptor 2 (Homo sapiens) (UniProt P20594); assay: Natriuretic polypeptide receptor (hNpr2) antagonism - Pilot subtype selectivity assay (AID 1347050; calls by dose curve)
Atrial natriuretic peptide receptor 2 (Homo sapiens), sequence (P20594 whole entry, looked up): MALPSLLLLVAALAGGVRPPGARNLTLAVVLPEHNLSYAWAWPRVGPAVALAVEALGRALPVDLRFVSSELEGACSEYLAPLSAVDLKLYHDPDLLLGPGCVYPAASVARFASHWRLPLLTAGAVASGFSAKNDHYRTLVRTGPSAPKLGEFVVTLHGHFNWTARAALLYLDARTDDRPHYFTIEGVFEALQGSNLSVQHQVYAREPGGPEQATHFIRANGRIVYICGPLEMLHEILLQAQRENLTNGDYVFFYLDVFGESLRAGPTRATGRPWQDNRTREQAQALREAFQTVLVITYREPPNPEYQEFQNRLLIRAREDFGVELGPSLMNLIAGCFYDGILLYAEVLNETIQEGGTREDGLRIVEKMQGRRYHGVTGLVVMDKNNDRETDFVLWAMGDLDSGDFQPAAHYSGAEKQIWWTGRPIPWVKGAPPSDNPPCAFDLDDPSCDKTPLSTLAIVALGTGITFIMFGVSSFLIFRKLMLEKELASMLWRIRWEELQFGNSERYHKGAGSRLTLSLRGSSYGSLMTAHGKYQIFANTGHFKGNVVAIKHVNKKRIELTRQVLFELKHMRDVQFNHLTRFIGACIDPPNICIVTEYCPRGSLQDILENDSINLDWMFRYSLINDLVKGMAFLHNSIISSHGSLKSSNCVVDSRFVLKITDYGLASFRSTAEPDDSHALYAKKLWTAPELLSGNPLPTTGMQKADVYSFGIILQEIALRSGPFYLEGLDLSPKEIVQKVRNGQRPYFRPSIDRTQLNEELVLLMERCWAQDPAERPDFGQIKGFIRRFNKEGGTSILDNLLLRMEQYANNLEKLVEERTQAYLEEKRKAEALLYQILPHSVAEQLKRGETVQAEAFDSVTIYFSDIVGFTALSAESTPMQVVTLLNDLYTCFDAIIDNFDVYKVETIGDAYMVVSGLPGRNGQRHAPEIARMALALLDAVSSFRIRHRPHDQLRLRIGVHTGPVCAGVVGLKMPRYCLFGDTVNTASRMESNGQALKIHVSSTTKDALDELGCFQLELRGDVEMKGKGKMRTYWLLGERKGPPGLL
How it was run: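 cGMP-sensor HEK293/hNpr2 cells; 2% GloSensor reagent 2 h RT; compounds 30 min; baseline luminescence read; 1 nM hNppC agonist 20 min RT; final luminescence read by CCD camera. Antagonism = reduced post-agonist signal.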

[17] = biological target: T1, Tyrosine-protein phosphatase non-receptor type substrate 1 (Homo sapiens) + Leukocyte surface antigen CD47 (Homo sapiens) (UniProt P78324+Q08722); assay: CD47-SIRPalpha protein protein interaction - LANCE assay qHTS validation (AID 1347057; active = well fitted curve in the direction sought with a large enough effect in the signal ratio, with a control signal flat, not every such curve was filed as active; the % refers to the signal ratio; note: series mostly up to about 38 µM)
T1 sequence (P78324 whole entry, looked up): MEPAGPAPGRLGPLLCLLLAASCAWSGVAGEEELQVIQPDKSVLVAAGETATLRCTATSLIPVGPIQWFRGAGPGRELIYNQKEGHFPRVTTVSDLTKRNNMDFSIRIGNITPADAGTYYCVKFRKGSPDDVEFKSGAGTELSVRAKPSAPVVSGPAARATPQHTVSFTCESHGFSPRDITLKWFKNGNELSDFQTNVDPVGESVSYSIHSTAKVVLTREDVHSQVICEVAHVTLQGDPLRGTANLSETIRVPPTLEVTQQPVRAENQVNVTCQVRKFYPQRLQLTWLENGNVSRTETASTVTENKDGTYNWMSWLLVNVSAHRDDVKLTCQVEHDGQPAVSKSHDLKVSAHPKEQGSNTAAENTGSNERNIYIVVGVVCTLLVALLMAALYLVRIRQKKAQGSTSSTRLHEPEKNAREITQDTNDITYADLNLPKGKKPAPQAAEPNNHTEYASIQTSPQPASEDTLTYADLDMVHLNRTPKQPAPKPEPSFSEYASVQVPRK
T1 sequence (Q08722 whole entry, looked up): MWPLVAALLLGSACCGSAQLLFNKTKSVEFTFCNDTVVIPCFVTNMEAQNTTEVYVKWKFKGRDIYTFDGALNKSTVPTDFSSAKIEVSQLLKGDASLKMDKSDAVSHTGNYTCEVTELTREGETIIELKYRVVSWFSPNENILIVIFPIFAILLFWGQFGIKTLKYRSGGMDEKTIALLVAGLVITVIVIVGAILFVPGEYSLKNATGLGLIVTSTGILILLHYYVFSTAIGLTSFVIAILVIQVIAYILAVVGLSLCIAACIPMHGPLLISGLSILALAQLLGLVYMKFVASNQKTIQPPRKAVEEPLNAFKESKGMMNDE
How it was run: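 First, His-tagged CD47 and Eu-labelled anti-His antibody met the compound for 30 min; next, site-specifically biotinylated SIRPalpha was added for 30 min; finally streptavidin-APC was added before reading the TR-FRET ratio.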

[18] = biological target: T1, Tyrosine-protein phosphatase non-receptor type substrate 1 (Homo sapiens) + Leukocyte surface antigen CD47 (Homo sapiens); assay: CD47-SIRPalpha protein protein interaction - Alpha assay qHTS validation (AID 1347059);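 note: bead proximity luminescence from CD47 binding SIRPalpha after compound preincubation with SIRPalpha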
How it was run: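 Soluble extracellular domains: Avi-tag biotinylated SIRPalpha (25 nM) preincubated 30 min RT with compound, then 6His-CD47 (12.5 nM) 30 min; Ni-NTA acceptor and streptavidin donor beads (10 ug/mL) 30 min, AlphaScreen read. PBS pH 7.4, 0.05% IGEPAL.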

[19] = biological target: Parathyroid hormone/parathyroid hormone-related peptide receptor (Homo sapiens) (UniProt Q03431); assay: qHTS for PTHR1 Agonists: Optimization Screen against the NCGC LOPAC library (AID 1347079);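 note: GloSensor cAMP luminescence in HEK-293 GP2 cells expressing human PTHR1 with IBMX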
Parathyroid hormone/parathyroid hormone-related peptide receptor (Homo sapiens), sequence (Q03431 whole entry, looked up): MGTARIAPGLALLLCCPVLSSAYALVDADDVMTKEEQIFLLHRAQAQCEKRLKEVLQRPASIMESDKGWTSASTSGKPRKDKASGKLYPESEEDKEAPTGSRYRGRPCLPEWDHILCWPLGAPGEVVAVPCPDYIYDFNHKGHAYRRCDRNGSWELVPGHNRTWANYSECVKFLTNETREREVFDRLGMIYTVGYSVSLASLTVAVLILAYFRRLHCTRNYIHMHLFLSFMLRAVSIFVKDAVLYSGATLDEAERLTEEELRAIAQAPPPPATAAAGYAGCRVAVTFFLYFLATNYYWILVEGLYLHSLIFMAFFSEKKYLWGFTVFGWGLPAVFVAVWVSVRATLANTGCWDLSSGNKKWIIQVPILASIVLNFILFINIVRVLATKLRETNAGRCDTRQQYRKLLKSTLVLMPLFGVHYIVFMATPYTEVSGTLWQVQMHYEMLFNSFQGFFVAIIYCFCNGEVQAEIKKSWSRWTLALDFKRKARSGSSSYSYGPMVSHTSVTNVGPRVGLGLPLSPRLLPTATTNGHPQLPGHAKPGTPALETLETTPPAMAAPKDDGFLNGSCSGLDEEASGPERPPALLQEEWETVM
How it was run: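 Compounds were tested across a qHTS titration. PTHR1-expressing GP2 cells report cAMP rises via GloSensor luminescence after 1 hr compound exposure at 37C with IBMX present.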

[20] = qHTS of pediatric cancer cell lines to identify multiple opportunities for drug repurposing: Primary screen for OHS-50 cells (AID 1347103); note: nearly all actives have a fitted effect of over 40% in size
How it was run: as §4

Measured: Potency

Nc1ccc(C(=O)N2CC3CC(CN(Cc4ccccc4)C3)C2)cc1
inactive: [1] | [2] | [3] | [4] | [5] | [6] | [7] | [8] | [9] | [10] | [11] | [12] | [13] | [14] | [15]

Cc1ccc2c(Cl)cc(Cl)c(O)c2n1
inactive: [1] | [2] | [3] | [4] | [5] | [6] | [7] | [8] | [9] | [10] | [11] | [12] | [13] | [14] | [15]

Nc1ncnc2n[nH]c(Nc3ccc(F)cc3)c12
inactive: [16] | [1] | [17] | [18] | [19]

CCCC(=O)OCOC(=O)C1=C(C)NC(C)=C(C(=O)OC)C1c1cccc(Cl)c1Cl (stereo unspecified)
inactive: [1] | [2] | [3] | [4] | [5] | [6] | [7] | [8] | [9] | [10] | [11] | [12] | [13] | [14] | [15]

C[N+](C)(C)CCO
inactive: [16] | [17] | [18] | [19]

Brc1ccc([C@H]2CN3CCSC3=N2)cc1
inactive: [16] | [1] | [17] | [18] | [19]

Cc1cc(=O)oc2cc(O[C@@H]3SC[C@@H](O)[C@H](O)[C@H]3O)ccc12
inactive: [1] | [2] | [3] | [4] | [5] | [6] | [7] | [8] | [9] | [10] | [11] | [12] | [13] | [14] | [15]

O=C(NN1CCCC1)NS(=O)(=O)c1ccc(Cl)cc1
inactive: [1] | [2] | [3] | [4] | [5] | [6] | [7] | [8] | [9] | [10] | [11] | [12] | [13] | [14] | [15] | [20]

CN(CC1(C)CCCO1)S(=O)(=O)c1ccc(Cl)c(S(N)(=O)=O)c1 (stereo unspecified)
inactive: [1] | [2] | [3] | [4] | [5] | [6] | [7] | [8] | [9] | [10] | [11] | [12] | [13] | [14] | [15] | [20]

CC(C)(C)C(O)/C=C/c1ccc2c(c1)OCO2 (stereo unspecified)
inactive: [1] | [2] | [3] | [4] | [5] | [6] | [7] | [8] | [9] | [10] | [11] | [12] | [13] | [14] | [15]

O=C1NC(=O)/C(=C/c2ccc3c(c2)OC(F)(F)O3)S1
inactive: [16] | [1] | [17] | [18] | [19]
